Measured values taken from PubChem BioAssay (NCI).
About 79,000 compounds went through this panel and 15% of them were active in at least one assay; those are over-represented in the sample as a whole. A number with no mark means an inactive call. The source made the active and inactive calls. No stated cut-off is given here; in the data, active means growth inhibition above about 70%; inactive means the rest.

Test: NCI Yeast Anticancer Drug Screen. Data for the wt2 strain (AID 169);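 further: 0% = growth of vehicle-treated yeast cultures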
Conditions: S. cerevisiae wt2 strain growth inhibition, stronger effect = higher value
Description: Growth inhibition of yeast strains with defined genetic alterations is measured as a screen for potential anti-cancer activity. Selected strains with alterations in DNA damage repair or cell cycle control were exposed to compounds and growth inhibition was measured relative to vehicle treated controls. The strain used in this assay is wt2

Row | SMILES | growth inhibition (at 1.2 µM) | growth inhibition (at 3.7 µM) | growth inhibition (at 11.0 µM) | growth inhibition (at 33.0 µM) | growth inhibition (at 100.0 µM)
1 | CSC(=S)Nc1cccc(C)n1 | -29% | -30% | -31% | -10% | 31%
2 | COc1cc2ccc(/C=C\[N+](=O)[O-])cc2cc1OC | -14% | 4% | 22% | 98% (active) | 97% (active)
3 | O=C1OC(CCl)CN1/N=C/c1ccc([N+](=O)[O-])o1 (stereo not given) | 2% | 2% | 20% | 54% | 90% (active)
4 | O=[N+]([O-])c1ccc2nc3ccccc3cc2c1 | 0% | 1% | 3% | 33% | 89% (active)
5 | CCN(CC)CC(O)c1ccc2ccc3ccccc3c2c1 (stereo not given) | 2% | 8% | 17% | 21% | 36%
6 | O=C(NC(Nc1ccc(F)c(Cl)c1)(C(F)(F)F)C(F)(F)F)C(C(F)(F)F)C(F)(F)F | 1% | 34% | 86% (active) | 99% (active) | 99% (active)
7 | Cc1cc(S(=O)(=O)/N=C(/NN)NNc2cccc(C(F)(F)F)n2)c(S)cc1Cl | 0% | -2% | -3% | -5% | 18%
8 | CCC(C)COC(=O)c1ccc(N=Cc2ccc(C=Nc3ccc(C(=O)OCC(C)CC)cc3)cc2)cc1 (stereo not given) | 0% | -2% | 0% | 2% | 5%
